Screening data (PubChem)
A selection: hits, their analogues and other compounds. The true share with any hit is near 6.6%.
KB-3-1 cytotox – kills parental KB-3-1 adenocarcinoma cells | KB-3-1 viability, CellTiter-Glo ATP luminescence, 72 h | Potency, µM (doses to about 46.1 µM), usual class: cytotoxic | AID 1347075 | hit rate 1.4% among 400,000; also: % is scaled to controls: 0 for no effect and ±100 for the full control effect; nearly all actives have a fitted effect of over 60% in size
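KB-3-1 cells, DMEM (no phenol red) + 10% FBS; compound by pin transfer, 72 h, 37 °C. Readout: CellTiter-Glo luminescence after 10 min. Data normalized, curve-fitted.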
RGS4 inhibitor – human RGS4 inhibition; hit rate 0.039% among 390,000; Transcreener GDP fluorescence polarization, RGS4-accelerated GTP hydrolysis; Potency, µM (series often up to 114 µM), inactives show top-dose activity change, negative = inhibition, most hits filed as inhibitors; P49798; also: % is scaled to controls: 0 for no effect and ±100 for the full control effect; nearly all actives have a fitted effect of over 75% in size
Target sequence (P49798 whole entry, looked up): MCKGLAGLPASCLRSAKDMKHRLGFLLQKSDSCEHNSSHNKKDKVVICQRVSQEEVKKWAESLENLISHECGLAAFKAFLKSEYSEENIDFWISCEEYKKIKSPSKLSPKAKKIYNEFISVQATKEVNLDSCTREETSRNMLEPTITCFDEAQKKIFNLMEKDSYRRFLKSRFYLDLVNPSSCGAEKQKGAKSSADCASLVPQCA
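MLSMR compounds (23 nl, pin-transferred) preincubated 10 min at room temperature with a 500nM (2x) first reagent, then RGS4 at 900nM (2x) plus Transcreener GDP mix added; fluorescence polarization (620/688 nm) read before and after 90 min at 30 °C.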
KB-V1 cytotox – kills drug-selected multidrug resistant KB-V1 cells | Potency, µM (titrated, usually from 46.1 µM), usual class: cytotoxic | KB-V1 MDR cells viability, CellTiter-Glo, 72 h | hit rate 3.4% among 400,000; also: % is scaled to controls: 0 for no effect and ±100 for the full control effect; nearly all actives have a fitted effect of over 60% in size
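Drug-selected KB-V1 cells, grown in DMEM lacking phenol red with 10% FBS, receive compound titrations; after three days at 37 degrees C, surviving cell ATP is quantified by CellTiter-Glo luminescence and responses normalized and curve-fitted.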
SW480 rereplic – inducers of DNA re-replication in SW480 colon cancer cells. AID 624297. SW480 DNA re-replication, Hoechst DNA content imaging, 48 h. hit rate 1.8% among 340,000. Potency, µM (doses to about 46.1 µM), inactives show at the top dose re-replication activation, actives largely listed as activators; also: % of control where 0% means no effect; nearly all actives have a fitted effect of over 55% in size
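First, 250 cells per well were seeded. Next, compound or vehicle (23 nL) was pinned in, plates sat 48 hr at 37 C. Finally Hoechst was added for 40 min before fluorescence scanning.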
PTAP TSG101 blk – blocks PTAP/TSG101 interaction to inhibit HIV-1 budding | Q99816 | Fluorescence polarization, FITC-PTAP peptide / Tsg101 binding | Potency, µM (highest dose often 115 µM), inactives show at the top dose activity change, negative = inhibition, hits mostly inhibitors | 340,000 tested, under 10 active | AID 493005; active = well fitted inhibition curve with a large enough effect in the main read-out, with a control signal flat, not every such curve was filed as active; inconclusive = small, poorly fitted or top-dose-only effect, or effect the other way, or a change in a side signal; inactive = no such curve, though single readings can be large or run the other way; also: % of control where 0% means no effect
Target sequence (Q99816 whole entry, looked up): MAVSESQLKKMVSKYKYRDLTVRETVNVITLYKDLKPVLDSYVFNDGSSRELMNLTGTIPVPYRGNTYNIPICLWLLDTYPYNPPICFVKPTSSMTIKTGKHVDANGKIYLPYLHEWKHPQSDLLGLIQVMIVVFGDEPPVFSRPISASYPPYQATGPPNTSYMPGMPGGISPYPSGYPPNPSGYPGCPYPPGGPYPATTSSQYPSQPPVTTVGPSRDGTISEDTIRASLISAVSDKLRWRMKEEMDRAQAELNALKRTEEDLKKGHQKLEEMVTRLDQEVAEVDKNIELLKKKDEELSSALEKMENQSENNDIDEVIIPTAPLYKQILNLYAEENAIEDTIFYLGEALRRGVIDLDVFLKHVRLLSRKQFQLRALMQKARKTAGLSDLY
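Tsg101 binding domain (10 uM final) was mixed with compound and a FITC-labeled PTAP peptide (50 nM final) in HEPES pH 7.5 buffer with NaCl, Tween 20, EDTA and TCEP; fluorescence polarization was read after 20 min at r.t.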
MCF10A rereplic – induces DNA re-replication in MCF 10a normal breast cells; MCF 10A DNA re-replication, Hoechst nuclear intensity, 48 h; Potency, µM (series often up to 46.1 µM), for inactives: at the top dose activity, positive = re-replication, actives largely listed as activators; hit rate 2.9% among 350,000; AID 624296; also: % of control where 0% means no effect; nearly all actives have a fitted effect of over 50% in size
Numbers without * were called inactive; i = inactive; ? = inconclusive; / = no result given; [ ] = remark or other dose. Unless noted, calls follow the shape of the dose curve; as a rule, active = well fitted curve in the direction sought with a large enough effect; inconclusive = small, poorly fitted or top-dose-only effect, or another doubt; inactive = no such curve, though single readings can be large; an effect the other way counts as inactive or inconclusive. Potency is read from the fitted curve at half-maximal effect.

SMILES	KB-3-1 cytotox	RGS4 inhibitor	KB-V1 cytotox	SW480 rereplic	PTAP TSG101 blk	MCF10A rereplic
CCOc1ccc(NC(=O)CSc2nnc(-c3ccccc3Cl)n2Cc2ccco2)cc1	?	9%	21µM*	3%	-3%	2%
COc1cc(-c2nnn(CC(=O)Nc3ccc(OC(F)(F)F)cc3)n2)cc(OC)c1OC	i	8%	i	/	/	/
CC(=O)N1N=C(c2ccc(NS(=O)(=O)c3ccccc3)cc2)CC1c1ccco1 (stereo unspecified)	?	-26%	i	12µM*	-2%	?
O=C(Nc1ccc(S(=O)(=O)N(Cc2ccccc2)c2ccccc2)cc1)c1ccc([N+](=O)[O-])cc1	i	6%	?	/	/	/
CC(=O)OC1CCC2C3CCc4cc(O)ccc4C3CCC12C (stereo unspecified)	i	11%	18µM*	?	-3%	?
Nc1[nH]c(=S)nc2nnsc12	?	/	i	/	/	/
Cc1csc(NC(=O)c2ccc(C)c(S(=O)(=O)N3CCCCC3)c2)n1	?	-28%	9.2µM*	3%	-5%	7%
O=C(CN1C(=O)CC(c2ccccc2)Sc2ccccc21)Nc1cccc(Cl)c1 (stereo unspecified)	?	7%	21µM*	/	/	/
CC(CCNC(=O)c1ccccc1)(CCNC(=O)c1ccccc1)[N+](=O)[O-]	i	-14%	15µM*	1%	-3%	2%
CSc1ccccc1NC(=O)CN(C)C(=O)/C=C/c1ccccc1	i	32%	i	-11%	-10%	6%
Cc1cc(C)nc(N2CCCC(C(=O)NCCc3cccc(F)c3)C2)n1 (stereo unspecified)	i	-11%	18µM*	-8%	-7%	-1%
CC(=O)N1c2ccc(S(=O)(=O)N3CCC(C(=O)NCc4ccc(Cl)cc4)CC3)cc2CC1C (stereo unspecified)	?	2%[11.4 µM]	i	?	-6%	23µM*
COc1cc2[nH]c(=S)n(Cc3ccc(C)cc3)c(=O)c2cc1OC	i	-3%	i	20%	-6%	13µM*
CSc1cccc(NC(=O)/C=C/c2ccc(Cl)cc2)c1	?	-17%	15µM*	0%	0%	16%
O=C(CCCOc1ccccc1)N1CCN(S(=O)(=O)c2ccccc2)CC1	i	-26%	i	-2%	-4%	1%
Cc1ccc2nc(-c3ccccc3)c(CN3CCOCC3)n2c1	i	-12%	i	-13%	-7%	0.65µM*
c1ccc(Nc2ccnc(Nc3ccccc3)n2)cc1	?	0%	18µM*	?	-1%	?
Cc1ccc(NC(=O)c2ccc(S(=O)(=O)N3CCOCC3)cc2)nc1	i	-26%	16µM*	-7%	-4%	0%
COc1ccc(NC(=O)c2cnc[nH]2)cc1	?	-28%	i	/	/	/
Cc1occc1C(=O)N/N=C/C1=C(N2CCOCC2)C(=C\c2ccc(Cl)cc2Cl)/CC1	i	1%	?	2.9µM*	4%	2.1µM*
CC1=C(C(=O)Nc2ccccc2)C(c2cccc(O)c2)n2nc(-c3ccccc3Cl)nc2N1 (stereo unspecified)	i	-4%	?	/	/	/
Cc1ccc2cc(C3CC(c4ccco4)=NN3S(=O)(=O)c3ccccc3)c(Cl)nc2c1 (stereo unspecified)	?	-10%[11.4 µM]	i	13%	4%	4%
COc1ccc(NC(=O)CCc2c(C)nc3c(-c4ccccc4)c(C)nn3c2C)cc1Cl	i	-10%	i	/	/	/
CCc1ccc2c(c1)C(=O)CCC2	i	0%	i	-10%	-1%	-4%
N#Cc1c(NC(=O)C2CCCO2)sc2c1CCCCCC2 (stereo unspecified)	i	-6%	18µM*	?	3%	?
SMILES	KB-3-1 cytotox	RGS4 inhibitor	KB-V1 cytotox	SW480 rereplic	PTAP TSG101 blk	MCF10A rereplic
Cn1c(CNc2ccc(O)cc2)nc2ccccc21	i	13%	i	-5%	-7%	-2%
Cc1ccc(NC(=S)NNc2ncc(C(F)(F)F)cc2Cl)c(C)c1	i	?	i	12%	-8%	3%
NC(=S)NNc1ccnc2cc(Cl)ccc12	i	-39%	?	-14%	-2%	8%
Cc1ccc(-c2c(C3C4C=CCC(C)C4C(=O)N3Cc3ccccc3)ccc3ccccc23)cc1 (stereo unspecified)	/	-33%	/	/	/	/
CC(=O)c1c(C)[nH]c(C(=O)NNC(=O)COc2ccc(Cl)cc2C)c1C	i	-26%	i	-20%	-2%	7.1µM*
CCN(CC)C(=O)c1ccc2nc(-c3ccccc3)c(-c3ccccc3)nc2c1	?	3%	4.1µM*	1%	-1%	8%
O=C(CCCCCCCC(=O)c1ccccc1)c1ccccc1	i	0%	i	4%	-4%	-5%
CCOC(=O)C1CCN(C(=O)CC(C)c2ccccc2)CC1 (stereo unspecified)	i	-45%[56.9 µM]	i	2%	0%	29%
COc1ccc(C(NC(C)=O)c2ccc3cccnc3c2O)c(OC)c1 (stereo unspecified)	7.3µM*	?	?	2.9µM*	-3%	13%
CCCOc1ccc(NC(=O)CC2C(=O)N(CC)C(=S)N2Cc2cccs2)cc1 (stereo unspecified)	?	-22%	15µM*	17%	-3%	8%
C=C1C(=O)OC2C1CCC(C)C1C=CC(=O)C12C (stereo unspecified)	?	-33%	?	6.5µM*	1%	2.1µM*
COCCCNC(=O)c1c(N)n(-c2ccc(S(N)(=O)=O)cc2)c2nc3ccccc3nc12	i	0%	i	9.2µM*	-1%	7.3µM*
CCN(CC)CCOC(=O)c1ccc(NC(=O)c2cc3cccc(OC)c3oc2=O)cc1	i	15%	?	/	/	/
c1ccc(NC2=NCCN2CCCC2CCCCC2)cc1	i	11%	i	0.26µM*	-4%	9%
COc1ccc(CN2CCN(S(=O)(=O)c3ccc(NC(C)=O)cc3)CC2)cc1OC	i	-11%	21µM*	-1%	-7%	?
C[C@]12CC[C@@H]3c4ccc(O)cc4CC[C@H]3[C@@H]1CC[C@@H]2O	i	16%[56.9 µM]	?	?	11%	?
CCOC(=O)c1c(/N=C/N(C)C)sc(/C=N/Nc2ccccc2)c1-c1ccccc1Cl	i	-21%	i	18µM*	3%	15µM*
COC(=O)c1cc(S(=O)(=O)NCc2ccccc2)c[nH]1	i	-6%	i	-19%	-3%	-8%
CC(C)N1CCc2c(sc(NC(=O)c3ccc(S(=O)(=O)N4CCCCC4C)cc3)c2C(N)=O)C1 (stereo unspecified)	i	-13%	i	21µM*	2%	?
Cc1nn(Cc2cccc(C(=O)N3N=C(C(F)F)CC3(O)C(F)F)c2)c(C)c1[N+](=O)[O-] (stereo unspecified)	i	-33%	8.2µM*	-4%	-6%	?
CC(NC(=O)CN1C(=O)NC2(CCCCC2)C1=O)c1ccc(S(N)(=O)=O)cc1 (stereo unspecified)	i	-11%	i	6.5µM*	0%	?
